# Laboratory results reported in PubChem BioAssay (NCATS).
# Inconclusive results are not listed. Where a call stands in place of a potency, no number is given. Active and inactive are the calls of the source. Calls come from the whole dose curve; as a rule, active = well fitted activation curve with a large enough effect; inconclusive = small, poorly fitted or top-dose-only effect; inactive = flat fitted curve, though single readings scatter.
# Molecular target: D(1A) dopamine receptor (Homo sapiens) (UniProt P21728)
# Assay: HTS Assay for Allosteric Agonists of the Human D1 Dopamine Receptor: Primary Screen for Agonists (AID 488981)
# Details: Inducible HEK293 T-REx D1 cells, calcium-flux fluorescence, 180 s kinetic; series mostly up to 41.8 µM
# From the text: Dopamine receptors (DARs) are involved in the etiology and/or therapy of a number of neuropsychiatric and endocrine disorders. For instance, all receptor-based antiparkinsonian drugs work via stimulating the […] DAR subtype whereas all FDA-approved antipsychotic agents are antagonists of this receptor. […] There are three different types of allosteric modulators that we are seeking, two of which will stimulate or augment receptor signaling, allosteric agonists and potentiators, while the third, allosteric antagonists, will attenuate receptor signaling. The present primary screening assay measures compound agonism by tracking calcium flux in a […], inducible Hek293 Trex D1 cell line.
# Freshly passaged cells are plated in 1536 well black, clear bottom plates at a density of 4000 cells/well in 3 ul of complete media containing 1x tetracycline inducer. After an overnight incubation at 30 C in 5% CO2, cells are loaded with 2 ul of the no wash Calcium Assay Kit (ABD Bioquest) and incubated at room temperature for 30 to 90 minutes. A 10 cycle (1 second/cycle) baseline measurement is taken and then the FDSS online 1536 pintool delivers 23 nl of compound library (as well as dopamine controls) to the plate. The plate is measured for kinetically at 1 cycle/sec for 180 seconds and is considered to be the agonist portion of the assay (eg, compounds which activate a positive calcium response during this portion are flagged as potential agonists). Following the 180 second read, 1 ul of an EC20 of dopamine is delivered by an onboard pipette head. Measurements are taken kinetically for an additional 180 seconds.
# Potency is the fitted concentration of half-maximal effect.
# Chain of D(1A) dopamine receptor (Homo sapiens) (P21728 whole entry, looked up): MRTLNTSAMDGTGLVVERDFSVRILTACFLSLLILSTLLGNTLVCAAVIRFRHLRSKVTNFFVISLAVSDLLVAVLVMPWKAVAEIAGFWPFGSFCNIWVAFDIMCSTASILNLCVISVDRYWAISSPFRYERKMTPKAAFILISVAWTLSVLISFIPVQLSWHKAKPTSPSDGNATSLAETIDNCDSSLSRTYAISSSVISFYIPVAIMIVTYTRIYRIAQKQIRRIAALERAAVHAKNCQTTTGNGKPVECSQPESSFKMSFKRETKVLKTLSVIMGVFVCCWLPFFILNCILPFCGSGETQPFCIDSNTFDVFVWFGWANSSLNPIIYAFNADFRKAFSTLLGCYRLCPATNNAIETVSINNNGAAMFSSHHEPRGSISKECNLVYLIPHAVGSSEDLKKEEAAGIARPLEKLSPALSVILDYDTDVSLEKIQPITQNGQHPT
row,SMILES,Potency
1,O=P1(N(CCCl)CCCl)NCCCO1 (stereo not given),inactive
2,CC(C)(C)NCC(O)c1ccccc1Cl (stereo not given),inactive
3,O=c1[nH]oc2c1CCNC2,inactive
4,C=C(C)[C@H]1CN[C@H](C(=O)O)[C@H]1CC(=O)O,inactive
5,CCCCC/C=C\C/C=C\C/C=C\C/C=C\CCCC(=O)NCC(=O)O,inactive
6,CC(C)c1cccc(C(C)C)c1O,inactive
7,O=C(O)CCCc1ccc(N(CCCl)CCCl)cc1,inactive
8,CN1C(=O)CCS(=O)(=O)C1c1ccc(Cl)cc1 (stereo not given),inactive
9,CC(C)N(CCC(C(N)=O)(c1ccccc1)c1ccccn1)C(C)C (stereo not given),inactive
10,CCC1(c2ccc(N)cc2)CCC(=O)NC1=O (stereo not given),inactive
11,NCCc1ccc(O)cc1,inactive
12,CC(NC(C)(C)C)C(=O)c1cccc(Cl)c1 (stereo not given),inactive
13,COc1ccc2c(c1OC)C(=O)O[C@H]2[C@@H]1c2cc3c(cc2CCN1C)OCO3,inactive
14,Cc1ncsc1CCCl,inactive
15,O=C(CCCN1CCC2(CC1)C(=O)NCN2c1ccccc1)c1ccc(F)cc1,12.6 µM (active)
